# Experimental data published in PubChem BioAssay (NCATS).
# “And” between values parts separate entries of the source, which are not always exact repeats. Equal values may be shown once. A number with no mark means an inactive call. Results filed as inconclusive are left out. A call without a number means that no potency is given here. The source made the active and inactive calls. Unless noted, the call rests on the fitted dose curve; in most records, active means well fitted curve in the direction sought with a large enough effect; inconclusive means small, poorly fitted or top-dose-only effect, or another doubt; inactive means no such curve, though single readings can be large; an effect the other way counts as inactive or inconclusive.
# Legend:
# CASKI = test: Primary qHTS to identify gynecologic anti-cancer compounds using libraries of approved drugs and bioactive compounds (AID 1345084); conditions: Gynecologic cancer cell panel viability, ATPlite luminescence, 48 h; series mostly up to 57.5 µM; further: nearly all actives have a fitted effect of over 55% in size; further: potency means the concentration at half of the fitted maximal effect
# How it was run: (§1)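 Cells, 1,000 per well, plated 16 h, then exposed 48 h at 37 C to compounds. Viability by ATPlite luminescence after 15 min at room temperature.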
# Es-2 = test: as above; conditions: Gynecologic cancer cell panel viability, ATPlite luminescence, 48 h; series mostly up to 57.5 µM
# How it was run: as §1
# HeLa = test: as above; conditions: Gynecologic cancer cell panel viability, ATPlite luminescence, 48 h; series mostly up to 57.5 µM
# How it was run: as §1
# Hek293T = test: as above; conditions: Gynecologic cancer cell panel viability, ATPlite luminescence, 48 h, control line for the selectivity index; series mostly up to 57.5 µM
# How it was run: as §1
# JEG-3 = test: as above; conditions: Gynecologic cancer cell panel viability, ATPlite luminescence, 48 h; series mostly up to 57.5 µM
# How it was run: as §1
# PA-1 = test: as above; conditions: Gynecologic cancer cell panel viability, ATPlite luminescence, 48 h; series mostly up to 57.5 µM
# How it was run: as §1
# SKOV3 = test: as above; conditions: Gynecologic cancer cell panel viability, ATPlite luminescence, 48 h; series mostly up to 57.5 µM
# How it was run: as §1
# Tov-21-G = test: as above; conditions: Gynecologic cancer cell panel viability, ATPlite luminescence, 48 h; series mostly up to 57.5 µM
# How it was run: as §1
# Tov112D = test: as above; conditions: Gynecologic cancer cell panel viability, ATPlite luminescence, 48 h; series mostly up to 57.5 µM
# How it was run: as §1
# [1] = Drug repurposing screens with cells derived from glioblastoma tumor samples (AID 1345199); conditions: GBM patient neurospheres viability, ATP luminescence, 48 h; further: nearly all actives have a fitted effect of over 40% in size; further: potency means the concentration at half of the fitted maximal effect
# How it was run: (§2)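 Primary testing used CD133+ neurospheres from four GBM patients, seven concentrations, 48 h exposure and ATP-based viability; confirmation added three slower-growing patient lines.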
# astro = test: as above; conditions: viability, ATP luminescence, 48 h; series mostly up to 45.9 µM
# How it was run: as §2
# OV90 = test: Primary qHTS to identify gynecologic anti-cancer compounds using libraries of approved drugs and bioactive compounds (AID 1345084); conditions: Gynecologic cancer cell panel viability, ATPlite luminescence, 48 h; series mostly up to 57.5 µM; further: nearly all actives have a fitted effect of over 55% in size; further: potency means the concentration at half of the fitted maximal effect
# How it was run: as §1
# [2] = qHTS assay to identify inhibitors of the type 1 interferon - major histocompatibility complex class I in skeletal muscle: Counter screen cell viability and HiBit confirmation (AID 1347412); conditions: iHSKM muscle cells + IFN-b, HiBiT or CellTiter-Glo, 24 h; further: potency means the concentration at half of the fitted maximal effect; nearly all actives have a fitted effect of over 60% in size
# How it was run: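 CRISPR HLA-B*08:01-HiBit immortalized human myoblasts (C25cl48) stimulated with 4 ng/ml IFN-beta and compounds (12-point 1:3, top 46 uM final) for 24 h at 37 C. Duplicate plates read by HiBit lytic luminescence or CellTiter Glo ATP.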
# [3] = target: Nuclear receptor subfamily 1 group I member 2 (Rattus norvegicus) (UniProt Q9R1A7); test: qHTS assay for small molecule activators of the rat pregnane X receptor (rPXR) signaling pathway (AID 651751; call rule not given here); conditions: rPXR reporter cells, luciferase (One-Glo), 24 h
# [4] = at 20 µM (top of the series), tumour line C
# [5] = at 21.2 µM (top of the series), tumour line B
# [6] = at 21.2 µM (top of the series), tumour line D
# [7] = at 21.3 µM (top of the series), tumour line A
# [8] = at 46.1 µM (top of the series), tumour line C
# [9] = at 45.9 µM (top of the series), tumour line B
# [10] = at 45.9 µM (top of the series), tumour line D
# [11] = at 46 µM (top of the series), tumour line A
# Nuclear receptor subfamily 1 group I member 2 (Rattus norvegicus), sequence (Q9R1A7 whole entry, looked up): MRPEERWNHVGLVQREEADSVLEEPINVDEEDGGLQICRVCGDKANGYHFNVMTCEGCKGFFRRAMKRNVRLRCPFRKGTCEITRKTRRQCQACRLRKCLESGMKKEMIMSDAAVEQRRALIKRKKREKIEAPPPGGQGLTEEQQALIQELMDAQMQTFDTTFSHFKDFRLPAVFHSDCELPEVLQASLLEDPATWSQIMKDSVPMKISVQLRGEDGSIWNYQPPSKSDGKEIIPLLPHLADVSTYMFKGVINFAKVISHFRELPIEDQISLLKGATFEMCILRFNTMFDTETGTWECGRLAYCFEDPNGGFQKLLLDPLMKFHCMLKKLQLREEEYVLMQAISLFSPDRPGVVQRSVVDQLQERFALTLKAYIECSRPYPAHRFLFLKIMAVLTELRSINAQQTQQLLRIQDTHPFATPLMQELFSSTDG
smiles,measurement,setting,value
C/C(=C(\CCOP(=O)(O)O)SC(=O)c1ccccc1)N(C=O)Cc1cnc(C)nc1N,"activity change, negative = cytotoxicity",CASKI,2.61% [at 6.55 µM]
same,"activity change, negative = cytotoxicity",Es-2,-4.63% [at 6.55 µM]
same,"activity change, negative = cytotoxicity",HeLa,3.42% [at 6.55 µM]
same,"activity change, negative = cytotoxicity",Hek293T,-6.19% [at 6.55 µM]
same,"activity change, negative = cytotoxicity",JEG-3,-14.5% [at 6.55 µM]
same,"activity change, negative = cytotoxicity",PA-1,12.8% [at 6.55 µM]
same,"activity change, negative = cytotoxicity",SKOV3,16.3% [at 6.55 µM]
same,"activity change, negative = cytotoxicity",Tov-21-G,4.62% [at 6.55 µM]
same,"activity change, negative = cytotoxicity",Tov112D,5.69% [at 6.55 µM]
same,"activity, negative = cell killing",[1]; [4],-2.37%
same,"activity, negative = cell killing",[1]; [5],1.9%
same,"activity, negative = cell killing",[1]; [6],-14.8%
same,"activity, negative = cell killing",[1]; [7],-14%
same,Potency,astro,inactive
OCc1cc(C(O)CNCCCCCCOCCCCc2ccccc2)ccc1O (stereo not drawn),Potency,CASKI,inactive
same,Potency,Es-2,inactive
same,Potency,HeLa,inactive
same,Potency,JEG-3,inactive
same,Potency,Tov-21-G,inactive
same,Potency,Tov112D,inactive
same,"activity, negative = cell killing",[1]; [8],2.29%
same,Potency,[1]; tumour line A,7.08 µM (active)
same,Potency,[1]; tumour line B,20 µM (active)
same,Potency,[1]; tumour line D,20 µM (active)
same,Potency,astro,11.2 µM (active)
Cc1cc(N)c2ccccc2[n+]1CCCCCCCCCC[n+]1c(C)cc(N)c2ccccc21,Potency,Es-2,inactive
same,Potency,HeLa,inactive
same,Potency,JEG-3,inactive
same,Potency,PA-1,22.4 µM (active)
same,Potency,Tov112D,inactive
CC1(C)CO[C@@H](CC(=O)O)CN1,Potency,CASKI,inactive
same,Potency,Es-2,inactive
same,Potency,HeLa,inactive
same,Potency,JEG-3,inactive
same,Potency,OV90,inactive
same,Potency,PA-1,inactive
same,Potency,SKOV3,inactive
same,Potency,Tov-21-G,inactive
same,Potency,Tov112D,inactive
same,"activity, negative = cell killing",[1]; [9],-8.88%
same,"activity, negative = cell killing",[1]; [10],-5.5%
same,"activity, negative = cell killing",[1]; [11],-28.2%
same,"activity, negative = cell killing",[1]; [8],-15.1%
same,Potency,astro,inactive
CC(CN(C)C)CN1c2ccccc2CCc2ccccc21 (stereo not drawn),Potency,Es-2,inactive
same,Potency,HeLa,inactive
same,Potency,Hek293T,inactive
same,Potency,JEG-3,inactive
same,Potency,PA-1,inactive
same,Potency,SKOV3,inactive
same,Potency,Tov-21-G,inactive
same,Potency,Tov112D,inactive
same,"activity, negative = cell killing",[1]; [4],-0.604%
same,"activity, negative = cell killing",[1]; [5],-19%
same,Potency,[1]; tumour line A,6.31 µM (active)
same,Potency,astro,inactive
CC(C(O)c1ccc(O)cc1)N1CCC(Cc2ccccc2)CC1 (stereo not drawn),Potency,CASKI,inactive
same,Potency,Es-2,inactive
same,Potency,HeLa,inactive
same,Potency,Hek293T,inactive
same,Potency,JEG-3,inactive
same,Potency,PA-1,inactive
same,Potency,SKOV3,inactive
same,Potency,Tov-21-G,inactive
same,Potency,Tov112D,inactive
same,"activity, negative = cell killing",[1]; [8],-15.9%
same,Potency,[1]; tumour line A,2.82 µM (active)
same,Potency,[1]; tumour line B,35.5 µM (active)
same,Potency,[1]; tumour line D,12.6 µM (active)
same,Potency,astro,inactive
CNCCCC1c2ccccc2C=Cc2ccccc21,Potency,HeLa,inactive
same,Potency,JEG-3,inactive
same,Potency,SKOV3,inactive
same,"activity, negative = cell killing",[1]; [4],3.37%
same,Potency,[1]; tumour line A,6.31 µM (active)
Nc1cc(=O)[nH]c(N)n1,Potency,Es-2,inactive
same,Potency,HeLa,inactive
same,Potency,Hek293T,inactive
same,Potency,JEG-3,inactive
same,Potency,OV90,inactive
same,Potency,SKOV3,inactive
same,Potency,Tov-21-G,inactive
same,Potency,Tov112D,inactive
same,"activity, negative = cell killing",[1]; [9],1%
same,"activity, negative = cell killing",[1]; [10],-2.29%
same,"activity, negative = cell killing",[1]; [11],-24.4%
same,"activity, negative = cell killing",[1]; [8],6.18%
same,Potency,astro,inactive
Cc1ccc2nc(N)[nH]c(=O)c2c1Sc1ccncc1,Potency,Es-2,inactive
same,Potency,Hek293T,inactive
same,Potency,JEG-3,6.31 µM (active)
same,Potency,OV90,inactive
same,Potency,PA-1,inactive
same,Potency,SKOV3,inactive
same,Potency,Tov-21-G,inactive
same,Potency,Tov112D,3.55 µM (active)
same,"activity, negative = cell killing",[1]; [10],-18.7%
same,"activity, negative = cell killing",[1]; [8],-42.8%
same,Potency,[1]; tumour line A,7.08 µM (active)
C[C@H](NC(CCc1ccccc1)C(=O)O)C(=O)N1CCC[C@H]1C(=O)O (stereo partly drawn),Potency,CASKI,inactive
same,Potency,HeLa,inactive
same,Potency,Hek293T,inactive
same,Potency,JEG-3,inactive
same,Potency,OV90,inactive
same,Potency,PA-1,inactive
same,Potency,SKOV3,inactive
same,Potency,Tov-21-G,inactive
same,Potency,Tov112D,inactive
same,"activity, negative = cell killing",[1]; [9],-5.92%
same,"activity, negative = cell killing",[1]; [10],1.9%
same,"activity, negative = cell killing",[1]; [11],-1.54%
same,"activity, negative = cell killing",[1]; [8],-2.05%
same,Potency,astro,inactive
CN(C)CCCN1c2ccccc2Sc2ccc(Cl)cc21,"activity, negative = cell killing",[1]; [8],-4.19%
same,Potency,[1]; tumour line A,3.98 µM (active)
same,Potency,[1]; tumour line B,15.8 µM (active)
same,Potency,[1]; tumour line D,20 µM (active)
same,Potency,astro,12.6 µM (active)
CCN(CC)CCNC(=O)c1c(C)[nH]c(/C=C2\C(=O)Nc3ccc(F)cc32)c1C,Potency,Hek293T,inactive
same,Potency,JEG-3,inactive
same,Potency,OV90,10 µM (active)
same,Potency,PA-1,10 µM (active)
same,Potency,SKOV3,8.91 µM (active)
same,Potency,Tov112D,inactive
same,"activity, negative = cell killing",[1]; [8],3.12%
same,Potency,[1]; tumour line A,11.2 µM (active)
same,Potency,[1]; tumour line D,28.2 µM (active)
same,Potency,astro,12.6 µM (active)
same,Potency,[2]; HiBiT,3.94 µM (active)
same,Potency,[2]; Viability,7.01 µM (active)
CSc1ccc2c(c1)N(CCC1CCCCN1C)c1ccccc1S2 (stereo not drawn),Potency,Es-2,inactive
same,Potency,HeLa,inactive
same,Potency,Hek293T,inactive
same,Potency,Tov112D,28.2 µM (active)
same,"activity, negative = cell killing",[1]; [8],-0.209%
same,Potency,[1]; tumour line A,2.82 µM (active)
same,Potency,[1]; tumour line B,20 µM (active)
same,Potency,[1]; tumour line D,5.01 µM (active)
same,Potency,astro,20 µM (active)
CN(C)CCC=C1c2ccccc2CCc2ccccc21,Potency,CASKI,inactive
same,Potency,Es-2,inactive
same,Potency,HeLa,inactive
same,Potency,JEG-3,inactive
same,Potency,PA-1,inactive
same,Potency,SKOV3,inactive
same,Potency,Tov-21-G,inactive
same,Potency,Tov112D,inactive
same,max response,[3],4.03% and -3.34%
NS(=O)(=O)c1cc2c(cc1C(F)(F)F)NC(Cc1ccccc1)NS2(=O)=O (stereo not drawn),Potency,CASKI,inactive
same,Potency,Es-2,inactive
same,Potency,HeLa,inactive
same,Potency,Hek293T,inactive
same,Potency,JEG-3,inactive
same,Potency,PA-1,inactive
same,Potency,SKOV3,inactive
same,Potency,Tov-21-G,inactive
same,Potency,Tov112D,inactive
same,"activity, negative = cell killing",[1]; [4],-4.97%
same,"activity, negative = cell killing",[1]; [5],-2.05%
same,"activity, negative = cell killing",[1]; [6],-0.808%
same,"activity, negative = cell killing",[1]; [7],-15.9%
same,Potency,astro,inactive
CNCC(O)c1ccc(O)c(O)c1 (stereo not drawn),Potency,HeLa,inactive
same,Potency,Hek293T,inactive
same,Potency,JEG-3,inactive
same,Potency,OV90,inactive
same,Potency,SKOV3,28.2 µM (active)
same,Potency,Tov-21-G,inactive
same,Potency,Tov112D,inactive
OCCN1CCN(CCCN2c3ccccc3Sc3ccc(Cl)cc32)CC1,Potency,CASKI,25.1 µM (active)
same,Potency,HeLa,inactive
same,Potency,OV90,15.8 µM (active)
same,Potency,SKOV3,28.2 µM (active)
same,Potency,Tov112D,25.1 µM (active)
same,"activity, negative = cell killing",[1]; [4],-18%
same,Potency,[1]; tumour line A,3.16 µM (active)
same,Potency,[1]; tumour line B,8.91 µM (active)
same,Potency,[1]; tumour line D,10 µM (active)
NC1[C@H]2CN(c3nc4c(cc3F)c(=O)c(C(=O)O)cn4-c3ccc(F)cc3F)C[C@@H]12 (stereo partly drawn),Potency,CASKI,inactive
same,Potency,JEG-3,inactive
same,Potency,OV90,inactive
same,Potency,Tov112D,inactive
same,"activity, negative = cell killing",[1]; [9],-29.1%
